# Test results from PubChem BioAssay (NCATS).
# Records with an inconclusive call do not appear. Unmarked numbers belong to inactive results. Calls come from the whole dose curve; as a rule, active = well fitted inhibition curve with a large enough effect; inconclusive = small, poorly fitted or top-dose-only effect; inactive = flat fitted curve, though single readings scatter.
# Biological target: Calcium and integrin-binding protein 1 (Homo sapiens) (UniProt Q99828)
# Assay: Primary qHTS for Identification of Calcium Integrin Binding Protein 1 (CIB1) Competitor (AID 1508620);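 note: GST tagged CIB1 binding a fluorescein labelled alphaIIb integrin peptide tracer; top concentration of the series differs between compounds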
# Conditions: CIB1-GST / FITC-alphaIIb peptide fluorescence polarization; series mostly up to 114 µM; activity change, negative = inhibition: at the top concentration
# Summary of the method: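 CIB1-GST (1 uM final) and compound incubated 15 min at room temperature before adding FITC-alphaIIb peptide tracer (100 nM final). Competition for binding read by fluorescence polarization (ex 480, em 540) after another 15 min at room temperature.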
# % is set by controls: 0 for no effect and ±100 for the full control effect.
# Chain of Calcium and integrin-binding protein 1 (Homo sapiens) (Q99828 whole entry, looked up): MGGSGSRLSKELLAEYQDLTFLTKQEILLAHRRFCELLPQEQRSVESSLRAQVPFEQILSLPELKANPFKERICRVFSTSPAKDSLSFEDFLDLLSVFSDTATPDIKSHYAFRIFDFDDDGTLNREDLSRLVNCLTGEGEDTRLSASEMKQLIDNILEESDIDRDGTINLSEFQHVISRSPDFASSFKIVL
row,SMILES,"activity change, negative = inhibition"
1,COc1ccc2nc(-c3cc(OC)c(OC)c(OC)c3)cc(C(=O)NCC(=O)Nc3ccc(C(C)=O)cc3)c2c1,-5.61%
2,COc1cc2c(Nc3cc(F)c(Cl)c(Cl)c3)ncnc2cc1OCC1CCCN(C)CCC1,3.17%
3,CC(C)n1cnc2c(-c3cnc(N)nc3)nc(N3CCOCC3)nc21,1.52% [at 57.7 µM]
4,CCc1cnc(N2CCC(c3nc(COc4ccc(-n5cnnn5)cc4)cs3)CC2)nc1,-3.96%
5,Nc1nc(NC2CC2)cc(-c2cccc(Cl)c2Cl)n1,-10.3%
6,C=C1C(=O)O[C@@H]2/C=C(\CO)CC/C=C(/C=O)C[C@@H](O)[C@@H]12,-1.97%
7,C=C1C(=O)OC2CC(C)=C(C(C)CCCOC(C)=O)C(OC(=O)CC(C)CC)C12 (stereo unspecified),-0.308% [at 57.7 µM]
8,Clc1ccc(Cn2c(Cc3ccccc3)nc3ccccc32)cc1,-0.212%
9,C=CC1(C)CC(O)C(C(=C)C(=O)OC)C(O)C1C(=C)CO (stereo unspecified),4.99%
10,CN(CC1COCCO1)S(=O)(=O)Nc1ccc2ccc3ncc(-c4cnn(C)c4)cc3c(=O)c2c1 (stereo unspecified),-16.2%
11,C=C1C(=O)OC2C1CCC1(C)C(O)CC=C(C)C21 (stereo unspecified),-13.5%
12,CC(NCCCc1cccc(C(F)(F)F)c1)c1cccc2ccccc12 (stereo unspecified),0.544% [at 57.7 µM]
13,CCN1CCN(Cc2ccc(NC(=O)c3ccc(C)c(Oc4ccnc5[nH]ccc45)c3)cc2C(F)(F)F)CC1,-8.4% [at 57.7 µM]
14,CCCCC1CCC(c2nc(-c3ccncc3)no2)CC1 (stereo unspecified),7.55%
15,O=C1COC2(CCN(S(=O)(=O)c3ccc(-c4ccc5cccnc5c4)cc3)CC2)CN1C1CC1,-1.58%
16,O=C(COc1ccc2ccccc2c1Br)Nc1cccnc1,2.16%
17,COc1ccc(C2(N(C)C(=O)c3ccc(NC(=O)c4ccco4)cc3)CCOCC2)cc1,2.99%
18,O=S1(=O)CCN(Cc2cc(NCC3CCOCC3)c3[nH]c(-c4ccccc4)cc3c2)CC1,-12%

row,SMILES,"activity change, negative = inhibition"
1,O=C(NC1CCN(CCCCC2(C(=O)NCC(F)(F)F)c3ccccc3-c3ccccc32)CC1)c1ccccc1-c1ccc(C(F)(F)F)cc1,-3.58%
2,Cc1ccnc(NC(=O)C(C)c2cccc(C(=O)c3ccccc3)c2)c1 (stereo unspecified),3.38%
3,CC(C)c1ccc(NC(=O)Cn2cnc3c2c(=O)n(C)c(=O)n3C)cc1,3.06%
4,NS(=O)(=O)Nc1ncnc(OCCOc2ncc(Br)cn2)c1-c1ccc(Br)cc1,-6.19%
5,COc1cc(-c2cn(C3CCc4c(F)cccc4N(CC(F)(F)F)C3=O)nn2)ccc1-n1cnc(C)c1 (stereo unspecified),3.78%
6,C/C=C(\C)C(=O)O[C@@H]1[C@@H](C)[C@]2(O)[C@@H]3C=C(C)C(=O)[C@H]3CC(CO)=C[C@H]2C2C(C)(C)[C@@]21OC(=O)C(C)CC (stereo partly specified),3.1% [at 57.7 µM]
7,C[C@@H]1O[C@@H](O[C@H]2[C@@H](OC(=O)[C@]34CCC(C)(C)CC3C3=CCC5[C@@]6(C)C[C@H](O)[C@H](O[C@@H]7O[C@H](CO)[C@@H](O)[C@H](O)[C@H]7O[C@@H]7OC[C@@H](O)[C@H](O)[C@H]7O)[C@@](C)(C(=O)O)C6CC[C@@]5(C)[C@]3(C)CC4)OC[C@H](O)[C@@H]2O)[C@H](O)[C@H](O)[C@H]1O[C@@H]1OC[C@@H](O)[C@H](O)[C@H]1O (stereo partly specified),-5.44% [at 12.4 µM]
8,O=C(NCCCN1CCC2(CC1)OCc1ccccc12)[C@H]1CCCN1Cc1ccccc1,-2.36%
9,CC1(C)CC[C@]2(C(=O)O)[C@H](O)C[C@]3(C)C(=CCC4[C@@]5(C)CC[C@H](O[C@@H]6O[C@H](CO[C@@H]7OC[C@H](O)[C@H](O)[C@H]7O[C@@H]7OC[C@H](O)[C@H](O)[C@H]7O)[C@@H](O)[C@H](O)[C@H]6O)C(C)(C)C5CC[C@]43C)[C@@H]2C1 (stereo partly specified),-3.42% [at 30.2 µM]
10,C=C1CCC2C(C)(C)CCCC2(C)C1CC/C(C)=C\CO (stereo unspecified),0.875%
11,C=C1C(=O)O[C@@H]2[C@H]1CC[C@H](C)[C@]1(CCC(=O)O1)C2(C)O (stereo partly specified),-5.76%
12,C=C1C(=O)O[C@@H]2/C=C(\C)CC/C=C(\C)CC[C@@H]12,-10.4%
13,COc1c(CCC(=O)O)cccc1O[C@@H]1O[C@H](CO)[C@@H](O)[C@H](O)[C@H]1O,-4.01% [at 57.7 µM]
14,CCn1c2ccccc2c2cc(Nc3ccnc(NCCCN4CCOCC4)n3)ccc21,-15.7%
15,CC#CCn1c(N2CCCC(N)C2)nc2c1c(=O)n(Cc1nc(C)c3ccccc3n1)c(=O)n2C (stereo unspecified),-6.8%
16,COc1ccc(NC(=O)C2C[C@H](C)CC[C@H]2C(C)C)cc1 (stereo partly specified),0.341%
17,O=C(Nc1cc(C(F)(F)F)cc(C(F)(F)F)c1)c1cnc(Cl)nc1C(F)(F)F,7.5%
18,O=C(Nc1nc2ccc([N+](=O)[O-])cc2s1)C1CCCCC1,-8.39%
